Shown are actives, neighbours in structure and some others; about 2.7% of the full set was active somewhere.
IP6K1 inh – Primary qHTS assay for small molecule inhibitors of Inositol hexaphosphate kinase 1 (IP6K1) | Inositol hexakisphosphate kinase 1 (Homo sapiens), Q92551 | IP6K1 kinase, ADP-Glo luminescence, 2 h; stronger effect = lower value | activity change, % (series mostly up to about 58 µM) | actives 0.81% (n = 140,000); in the data active = activity change below about -25%; also: % is scaled to controls: 0 for no effect and ±100 for the full control effect
Target sequence (Q92551 whole entry, looked up): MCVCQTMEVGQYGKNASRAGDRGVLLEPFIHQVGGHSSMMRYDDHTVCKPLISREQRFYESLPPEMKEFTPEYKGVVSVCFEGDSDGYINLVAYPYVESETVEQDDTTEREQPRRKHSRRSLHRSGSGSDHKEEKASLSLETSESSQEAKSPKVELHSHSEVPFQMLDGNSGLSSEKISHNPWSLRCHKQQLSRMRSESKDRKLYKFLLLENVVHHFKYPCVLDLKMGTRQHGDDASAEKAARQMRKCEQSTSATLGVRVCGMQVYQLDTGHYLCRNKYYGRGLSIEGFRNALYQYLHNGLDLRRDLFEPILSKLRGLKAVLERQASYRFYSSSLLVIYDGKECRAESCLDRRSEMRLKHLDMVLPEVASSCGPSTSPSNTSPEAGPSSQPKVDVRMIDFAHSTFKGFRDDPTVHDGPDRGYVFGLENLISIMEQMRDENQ
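ADP-Glo luminescence measures ADP made by human IP6K1 during a 2 h RT reaction with ATP/IP6 (mix at 1.3 mM/130 uM); top library doses 57.5 and 19.1 uM final.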
KDM5B inh – Primary screen for KDM5B Histone Demethylases FDH-coupled qHTS. KDM5B demethylase, FDH-coupled NADH fluorescence (FDH is formaldehyde dehydrogenase). actives 2.6% (n = 220,000). Lysine-specific demethylase 5B (Homo sapiens), Q9UGL1. Potency, µM (top dose mostly 57.7 µM), hits mostly inhibitors; also: potency is read from the fitted curve at half-maximal effect; 0% is about no effect; nearly all actives have a fitted effect of over 70% in size
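Here, H3K4me3 peptide (12.5 µM in substrate mix) is demethylated by KDM5BΔAP, 200 nM final, after 10 min compound exposure. Formaldehyde product is coupled through FDH (0.25 U/mL in mix) to NADH fluorescence; 30-min ΔRFU feeds dose-response curves.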
IP6K1 conf – Confirmatory qHTS assay for small molecule inhibitors of Inositol hexaphosphate kinase 1 (IP6K1); shares compounds with IP6K1 inh; recombinant IP6K1 kinase, ADP-Glo luminescence, 2 h; Potency, µM (titrated, usually from 49 µM), without a hit: at the top dose activity change, negative = inhibition, most hits filed as inhibitors; actives 13% (n = 1,200); AID 1645852, 2021; also: potency is read from the fitted curve at half-maximal effect; % is scaled to controls: 0 for no effect and ±100 for the full control effect; nearly all actives have a fitted effect of over 65% in size
The depositor's hits bear a star; i = inactive; ? = inconclusive; / = no result shown; ! = a repeat was not active; [ ] = dose if it differs, or a comment. Unless noted, calls follow the shape of the dose curve; as a rule, active = well fitted inhibition curve with a large enough effect; inconclusive = small, poorly fitted or top-dose-only effect; inactive = no such curve, though single readings can be large or run the other way.

SMILES	IP6K1 inh	KDM5B inh	others
Cn1cccc1C(=O)N[C@@H]1CN(c2ncccn2)C[C@H]1CO	7	?
COc1ccc2nc(NC(=O)c3nc(S(=O)(=O)Cc4ccccc4)ncc3Cl)sc2c1	-3	i
CCOC(=O)c1ccc(NC(=O)Cc2ccc(-n3c(CC)nc4cccnc43)cc2)cc1	-45*	i	IP6K1 conf=?
Cc1ccc(-n2c(C)cc(/C=C3\SC(=O)NC3=O)c2C)cc1	/	i
Cc1ccc(NC(=O)CSCc2nc(-c3ccccc3)oc2C)cc1	/	i
CC(NC(=O)CC1C=CCC1)c1ccc2c(c1)CCCC2 (stereo not given)	/	i
Cn1cnc(C(=O)N[C@@H]2[C@@H](Cc3ccccc3)[C@H]3OCC[C@@H]23)c1	26	i
O=Cc1ccc(O)c(O)c1O	-33*	/	IP6K1 conf=?
Cc1ccc(Nc2ccnc(N3CCCC(C(=O)NCC4CC4)C3)n2)cc1 (stereo not given)	-10	/
Cc1ccc(CNC(=O)c2cc(-c3cccnc3)nc3ccc(C)cc23)cc1	/	i
Cc1cnc(C2CC2)n1C1CCN(Cc2cn(C)c3ccccc23)C1 (stereo not given)	9	/
CC(C)(C)c1ccc(-c2cc(C[C@H]3CNCC[C@H]3CC(=O)N3CCN(c4ccccn4)CC3)no2)cc1	7	i
OCc1c[nH]c2ccccc12	-28*	/	IP6K1 conf=-13%[92.2 µM]
COc1ccc(CN2CCC[C@H]2c2nc(-c3ccc(N4CCC(C(N)=O)CC4)nc3)no2)c(O)c1	12	i
Cc1ccc(C(=O)Nc2ccc(S(=O)(=O)O)c3cc(S(=O)(=O)O)cc(S(=O)(=O)O)c23)cc1NC(=O)c1cccc(NC(=O)Nc2cccc(C(=O)Nc3cc(C(=O)Nc4ccc(S(=O)(=O)O)c5cc(S(=O)(=O)O)cc(S(=O)(=O)O)c45)ccc3C)c2)c1	-95*	/	IP6K1 conf=3.3µM*
Cc1cc(C(=O)N[C@H]2[C@H](O)[C@H](O)C[C@@H]2c2ccc(N3CCOCC3)nc2)n(C)n1	-2	?
Cc1ccc(-c2cc(C(=O)NCc3ccc4c(c3)OCO4)nn3cnnc23)cc1	-1	/
Cn1cc(-c2cnc3[nH]cc(CC(=O)Nc4ccccc4Cl)c3c2)cn1	-26*	32µM*	IP6K1 conf=?
Brc1ccc(CN2CCC(c3nc4ncccc4[nH]3)CC2)cc1	1	i
COc1cc(Nc2ncc3c(n2)-c2ccc(Cl)cc2C(c2c(F)cccc2OC)=NC3)ccc1C(=O)O	-37*!	/	IP6K1 conf=?
O=C(CC12CC3CC(CC(C3)C1)C2)NCC(=O)N1CCC(c2nc3ccccc3o2)CC1	/	i
Cc1ccc2oc(C(=O)NCC(c3cccs3)N3CCCCCC3)cc(=O)c2c1 (stereo not given)	/	i
CCCCOCCCNC(=O)CCC(=O)NC1CCCC(C)C1C (stereo not given)	/	i
Cn1nnnc1Sc1ncnc2scc(-c3ccc4c(=O)ccoc4c3)c12	/	/	IP6K1 conf=-17%
CCOc1ccc(CNC(=O)C2CCCN(c3nn4cc(-c5ccc(OC)cc5)nc4s3)C2)cc1 (stereo not given)	-37*	i	IP6K1 conf=?
SMILES	IP6K1 inh	KDM5B inh	others
CCS(=O)(=O)N1CC(=O)N(c2ccc(Cl)cc2)C(C)(C(=O)NC2CCCCCC2)C1 (stereo not given)	-34*	i	IP6K1 conf=3%
Cc1ccc(C)c(N2CCN(c3ncnc4c3nc3n4CCCCC3)CC2)c1	10	i
COc1ccc(-c2cc3nc4c(c(=O)n3[nH]2)CN(C(=O)c2ccc(C)cc2)CC4)cc1	14	?
CC(C)CN(C(=O)CC1COc2ccc(C(=O)N(C)C)cc2N1C)C1CC1 (stereo not given)	5	i
Cc1ccc(S(=O)(=O)CC(=O)Nc2cc(C(C)(C)C)no2)cc1	/	i
Cc1ccc(NC(=O)NCc2c(-n3cccc3)sc3c2CCCC3)c(Cl)c1	-27*	i	IP6K1 conf=-20%
COc1cc2ccccc2cc1C(=O)Nc1ccc2oc(-c3cccc(C)c3)nc2c1	-28*	?	IP6K1 conf=25%
COc1ccccc1Nc1ccnc(N2CCCC(C(=O)NC3CCC3)C2)n1 (stereo not given)	-3	/
CCc1ccccc1NC(=O)Nc1cccc(-c2ccc(N3CCOCC3)nn2)c1	-26*	i	IP6K1 conf=-24%
O=C1[C@H]2CC[C@H](CN(Cc3ccc(-n4ccnc4)cc3)C2)N1CC1CCC1	3	20µM*
CSc1ccc(-c2cccc(C(=O)NCCNC(=O)Nc3ccccc3)c2)cc1	3	/
CCOc1cccc2cc(-c3nc(-c4nonc4N)no3)c(=O)oc12	/	i
O=C(CCc1ccccc1)NCC1CCCO1 (stereo not given)	/	i
COc1ccccc1CCC(=O)N[C@@H]1CN(c2ccncn2)C[C@H]1CN(C)C	-5	i
Cc1cccc(-n2nc(-c3c(C)nc4scc(CC(=O)N5CCCC5)n4c3=O)cc2C)c1C	2	?
O=C(NCCn1ccn2nc(-c3ccc(F)cc3)cc2c1=O)c1ccc(F)cc1	4	?
Cc1noc(C)c1-c1cc2c(c(-c3cnn(C)c3)c1)C(=O)N(C)C2	12	40µM*
CC1(COc2ccccc2)COc2ccc(C(=O)NCc3ccncc3)cc2N1 (stereo not given)	13	?
Cc1ccc(CNC(=O)Cc2c(C)c3c(cc(C)c4c(C)coc43)oc2=O)cc1	-26*	i	IP6K1 conf=-20%
Cc1ccc([S+](=O)([O-])N2CCN(C(=O)c3cccc(-c4ccccn4)c3)CC2)cc1	-10	/
COc1cccc(-c2cccc(CN3CCCC3C(=O)N(C)C)c2)c1 (stereo not given)	1	/
O=c1cc(-c2ccccn2)oc2c(-c3cccc(CO)c3)nccc12	28	?
Clc1ccc2c(NCc3cccs3)ncnc2c1	/	i
Cc1cn2nc(C(=O)Nc3ccc(C(=O)NCCc4cccs4)cc3)cc2c(=O)[nH]1	7	25µM*
CNC(=O)c1cc(-c2ccc(C)cc2)cc2c1OCCN2Cc1cccnc1	-29*	?	IP6K1 conf=?
SMILES	IP6K1 inh	KDM5B inh	others
CCC(=O)N1CCc2cc(Br)cc(S(=O)(=O)N(CC)Cc3ccccc3)c21	-27*	i	IP6K1 conf=38%
COc1ccc(C(=O)OCc2cc(=O)n3oc(C)cc3n2)cc1NC(=O)c1ccc(C(C)(C)C)cc1	/	i
Cc1nc2c(OCC(=O)OC(C)(C)C)cccn2c(=O)c1-c1cc(C)n(-c2ccc(Cl)cc2)n1	-8	28µM*
O=C(C1CCCN1C(=O)C1CC1)N1CCC(c2nc3ccncc3[nH]2)C1 (stereo not given)	-27*	/	IP6K1 conf=-4%
COc1cccc(OC(=O)CSc2nnc(-c3ccc4c(c3)OCO4)o2)c1	-32*	?	IP6K1 conf=?
COc1ccc(C(C)=O)cc1COC(=O)c1cccc(Br)c1	/	i
O=C(c1cccc([N+](=O)[O-])c1)N1CCc2c(c3ccccc3n2CC2CC2)C1	4	i
COc1ccc(CC(=O)N2CCc3nc4cc[nH]n4c(=O)c3C2)c(Cl)c1	14	?
COCC(C)NC(=O)C1CCN(Cc2ccc(C)cc2)CC1 (stereo not given)	/	i
O=C(NCc1ccc(Cl)cc1)c1nc2cccnc2n(C2CCCCC2)c1=O	2	/
COc1ccc(Cl)cc1NC(=O)Cn1ncc2c3ccccc3n(Cc3ccccc3)c2c1=O	-27*	?	IP6K1 conf=-2%
COc1ccc(NC(=O)Cc2csc(COc3cccc(C)c3)n2)cc1OC	-27*	?	IP6K1 conf=34%
CCS(=O)(=O)c1ncc(Cl)c(C(=O)Nc2ccc(S(=O)(=O)N(C)c3ccccc3)cc2)n1	-21	?
CCC12CN(C(=O)c3ccccc3)CC(CC)(CN(C(=O)c3ccccc3)C1)C2=O	/	i

High-throughput results from PubChem.
